DAX1 inh-1 = NR0B1 (DAX1) inhibition; inhibition, % at 6.75 µM; 340,000 compounds, 0.99% hits; AID 504766; HEK293 Gal4-DAX1 luciferase reporter, luminescence; P51843;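 active means inhibition above the mean over all tested compounds plus 3 SD, cut at about 4.2% in these data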;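 further: inhibition shows as a rise in luminescence from relieved DAX1 repression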
Target sequence (P51843 207-470 limits assumed): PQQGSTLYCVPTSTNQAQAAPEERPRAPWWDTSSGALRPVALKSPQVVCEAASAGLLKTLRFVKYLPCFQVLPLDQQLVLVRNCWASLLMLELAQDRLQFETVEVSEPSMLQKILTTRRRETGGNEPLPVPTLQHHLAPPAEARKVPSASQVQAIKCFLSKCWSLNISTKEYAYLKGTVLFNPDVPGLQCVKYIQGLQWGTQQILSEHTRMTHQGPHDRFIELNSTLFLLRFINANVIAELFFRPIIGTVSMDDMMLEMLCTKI
Rev-erbA mod = modulates human Rev-erb alpha binding to DNA. 370,000 compounds, 0.79% hits. AID 1259318. P20393. Rev-erbα–FITC-DNA binding, fluorescence polarization, 90 min. activity, % at 10 µM;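 active means activity above about 14%, limit read from the data; passing the limit was not always enough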
DAX1 inh-2 = DAX1 (NR0B1) inhibition, primary screen | inhibition, % at 6.8 µM | HEK293T StAR-luciferase reporter, SF-1/DAX-1 repression relief | 370,000 compounds, 1.1% hits;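 active means inhibition above the mean over all tested compounds plus 3 SD, cut at about 3.6% in these data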;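 further: higher inhibition means more luminescence from relief of DAX-1 repression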
ssDAF-12 act = activators of S. stercoralis DAF-12 nuclear receptor; HEK293 ssDAF-12/GRIP1 lit1-tk-luc reporter, luminescence; % of 3 µM dafachronic acid response; 370,000 compounds, 1% hits; activation, % at 6.8 µM;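 active means activation above the mean over all tested compounds plus 3 SD, cut at about 0.9% in these data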
hcDAF12 agonist = activators of H. contortus DAF-12 nuclear receptor. HEK293 hcDAF-12 lit1-tk-luc reporter, luminescence; 0% DMSO, 100% Δ7-dafachronic acid. activation, % at 6.8 µM. 370,000 compounds, 1.4% hits. AID 652067;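 active means activation above the mean of all tested compounds plus 3 SD, cut at about 5.5% in these data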
hgDAF-12 ag = activates the H. glycines DAF-12 receptor ligand-binding domain. 370,000 compounds, 1.8% hits. HEK293 GAL4-hgDAF12 UAS-luciferase reporter, agonist luminescence; normalized to butyrate control. activation, % at 6.8 µM;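 active means activation above a cutoff set at the mean of all screened compounds plus 3 SD, cut at about 10% in these data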
DAX1 conf = NR0B1 (human) inhibition, confirmation; shares compounds with DAX1 inh-2; HEK293T StAR-promoter luciferase reporter, SF-1/DAX-1 repression; AID 652134; 2,400 compounds, 87% hits; inhibition, % at 6.8 µM;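 active means inhibition above the average of every tested compound plus 3 SD, cut at about 3.8% in these data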;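 further: active compounds raise luminescence by relieving repression of the StAR reporter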
SF1 AF2mut Luc = counter-screen for DAX1 inhibitors: nonselective inhibitors with SF-1 AF2 mutant. shares compounds with DAX1 inh-2. HEK293 StAR-luciferase, luminescence. inhibition, % at 6.8 µM. 2,400 compounds, 78% hits. AID 652136;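 active means inhibition above the mean of all tested compounds plus 3 SD, cut at about 3% in these data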
LXRb hcDAF ctr = activates human LXR-beta, counter-screen for hcDAF-12 agonists. shares compounds with hcDAF12 agonist. HEK293 Gal4-LXR tk-luc reporter, luminescence, 24 h; normalized: DMSO 0%, positive control 100%. activation, % at 6.8 µM. 3,400 tested, under 10 active;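 active means mean percent activation of the reporter above a cutoff set as the average over tested compounds plus their standard deviation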
Target sequence (P55055 whole entry, looked up, the tested form may be a part): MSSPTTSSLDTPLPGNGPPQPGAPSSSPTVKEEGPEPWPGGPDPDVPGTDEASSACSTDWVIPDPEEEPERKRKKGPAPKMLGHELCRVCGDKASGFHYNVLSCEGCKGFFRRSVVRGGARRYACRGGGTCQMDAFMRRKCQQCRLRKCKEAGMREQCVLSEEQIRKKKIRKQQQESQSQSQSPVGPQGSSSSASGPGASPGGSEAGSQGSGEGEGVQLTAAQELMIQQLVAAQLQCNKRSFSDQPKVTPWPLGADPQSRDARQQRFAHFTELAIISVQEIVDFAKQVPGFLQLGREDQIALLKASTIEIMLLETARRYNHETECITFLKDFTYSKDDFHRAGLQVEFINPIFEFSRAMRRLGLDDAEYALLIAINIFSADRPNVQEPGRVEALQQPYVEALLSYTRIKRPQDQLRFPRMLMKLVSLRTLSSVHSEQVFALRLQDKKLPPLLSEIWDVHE
hcDAF12 ag = confirmation of H. contortus DAF-12 agonists | shares compounds with hcDAF12 agonist | HEK293 hcDAF-12 lit1-tk-luc reporter, luminescence; % of Δ7-dafachronic acid response | activation, % at 6.8 µM | 3,400 compounds, 61% hits | AID 743032;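 active means mean activation across triplicate tests above the threshold derived from the earlier primary screen, cut at about 5.5% in these data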
hgDAF12 conf = hgDAF-12 agonism, confirmation assay | HEK293 GAL4-hgDAF12 luciferase reporter, agonist mode; percent of butyrate response | AID 743050 | 3,300 compounds, 80% hits | activation, % at 6.8 µM | shares compounds with hgDAF-12 ag;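 active means mean activation over triplicate wells above the hit cutoff derived from the earlier primary screen, cut at about 11% in these data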
LXR ag 2 = LXR-beta agonism as DAF-12 counter-screen; HEK293 Gal4-LXR luciferase reporter, 24 h; 3,300 tested, under 10 active; shares compounds with hgDAF-12 ag; activation, % at 6.8 µM;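 active means mean activation of the triplicate above a set limit carried over from the primary screen, none filed active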
A number is an active result; – = inactive; · = no result shown. In the library only some 4.8% were active in any assay of this set; here they are far more common.

SMILES | DAX1 inh-1 | Rev-erbA mod | DAX1 inh-2 | ssDAF-12 act | hcDAF12 agonist | hgDAF-12 ag | DAX1 conf | SF1 AF2mut Luc | hgDAF12 conf | LXR ag 2 | others
C/C(CC(=O)Nc1ccccn1)=N\NC(=O)c1ccc2ccccc2c1 | – | – | – | – | – | – | · | · | · | ·
Cc1ccc(CN2CC(C(=O)Nc3cc(C)ccn3)CC2=O)cc1 (stereo not given) | – | – | 11.2 | – | – | 22.2 | 11.7 | 3.1 | 22.0 | –
C/C(CC(=O)Nc1ccc(Cl)cc1C(F)(F)F)=N\NC(N)=S | · | – | – | – | – | – | · | · | · | ·
O=C(Nc1nc2c(s1)COc1ccccc1-2)c1cccs1 | 4.8 | – | 12 | – | – | 15 | 8.8 | 9.4 | – | –
CC(C)Cc1ccc(-c2cc3nc(NCCCn4ccnc4)ccn3n2)cc1 | · | – | 5.5 | – | 6.1 | 15 | 7.6 | 5.1 | 11 | –
CCCNC(=O)C[C@H]1CC[C@@H]2[C@H](COC[C@@H](O)CN2C(=O)c2ccccn2)O1 | · | – | – | – | – | – | · | · | · | ·
Fc1ccccc1SCc1nnc(-c2ccccc2Br)o1 | – | – | 6.5 | – | – | 14.3 | 16.3 | 7.3 | 20.0 | –
c1ccc(-c2ncc3c(ccc4ccccc43)n2)cc1 | – | – | 6.3 | 3.6 | 23.4 | 16.7 | 12.1 | 3.8 | 16.9 | –
Cc1ccnc(NC(=O)C2CC(=O)N(c3ccc4c(c3)OCCO4)C2)c1 (stereo not given) | – | – | 11.6 | – | – | 15.4 | 12.5 | 6.2 | 15.9 | –
CC(C)c1ccc(-c2nc3ccccc3s2)cc1 | – | – | – | – | – | – | · | · | · | ·
CC1CN(C(=O)/C=C/c2cccc([N+](=O)[O-])c2)CC(C)O1 (stereo not given) | – | – | – | – | – | – | · | · | · | ·
Cc1cccc(NC(=O)c2ccc3ccccc3n2)c1C | – | – | 6.4 | 2.8 | 22.7 | 17.2 | 11.1 | 7.5 | 25.4 | – | LXRb hcDAF ctr=–;hcDAF12 ag=18.8
CNc1cc(-c2cccc(N(C)C)c2)ncn1 | · | – | 7.2 | 1.3 | – | 18.4 | 16.4 | 5.9 | 14.9 | –
c1ccc2oc(-c3csc(N4CCOCC4)n3)cc2c1 | – | – | 7.7 | – | 9.3 | 18 | 11 | 3.2 | 15 | – | LXRb hcDAF ctr=–;hcDAF12 ag=7.8
O=C(N/N=C/C=C/c1ccccc1)c1ccncc1 | – | – | – | – | – | – | · | · | · | ·
COC(=O)c1cc(-c2cccc3c2sc2ccccc23)c(=O)n2c1CCC2 | · | – | – | – | – | – | · | · | · | ·
COc1cccc(CNc2ccc(Br)cn2)c1O | – | – | 4.5 | 1.1 | 6.8 | 19 | 12 | 6.1 | 18 | – | LXRb hcDAF ctr=–;hcDAF12 ag=6.0
CC(C)C(=O)Nc1ccc2nn(-c3ccccc3)nc2c1 | – | – | 12 | 1.0 | 8.8 | 22 | 13 | 7.3 | 19 | – | LXRb hcDAF ctr=–;hcDAF12 ag=8.4
CC(C)CNC(=O)OCc1cn(Cc2cc(F)cc(F)c2)nn1 | · | – | – | – | – | – | · | · | · | ·
COc1cccc(CCc2ccccc2OCC(CN(C)C)OC(=O)CCC(=O)O)c1 (stereo not given) | · | – | · | · | · | · | · | · | · | ·
Cc1ccc(OCc2nc(-c3cccs3)no2)c([N+](=O)[O-])c1 | – | – | 12.0 | 1.9 | 7.1 | 14.1 | 14.9 | 7.1 | 18.6 | – | LXRb hcDAF ctr=–;hcDAF12 ag=7.6
CCc1ccc(C2=NN(C(C)=O)C(c3ccco3)C2)cc1 (stereo not given) | – | – | 4.9 | – | – | 15 | 9.5 | 5.5 | 15 | –
O=[N+]([O-])c1ccc(-c2cn(-c3ccccc3F)c(=S)[nH]2)cc1 | – | – | – | – | – | – | · | · | · | ·
OCC1OC(C(N=Nc2ccccc2)=NNc2ccccc2)C(O)C1O (stereo not given) | · | – | – | – | – | – | · | · | · | ·
CCOC(=O)[C@]12CCCC3=C1N(CCC3)C(=O)[C@@H](CC(=O)N1CCOCC1)C2 | · | – | – | – | – | – | · | · | · | ·
SMILES | DAX1 inh-1 | Rev-erbA mod | DAX1 inh-2 | ssDAF-12 act | hcDAF12 agonist | hgDAF-12 ag | DAX1 conf | SF1 AF2mut Luc | hgDAF12 conf | LXR ag 2 | others
Cc1cc(C(=O)CSc2cccc[n+]2[O-])c(C)n1-c1ccccc1 | – | – | 8.1 | – | 7.5 | 15.6 | 17.4 | 7.8 | 13.4 | – | LXRb hcDAF ctr=–;hcDAF12 ag=7.2
Cc1nn(-c2cccc(Cl)c2)c2nc(-c3ccco3)cc(C(=O)O)c12 | – | – | – | – | – | – | · | · | · | ·
O=C(Cc1ccccc1)N/N=C/c1ccc(OCC(=O)Nc2ccccc2)cc1 | – | – | – | – | – | – | · | · | · | ·
COCCNC(=O)C1CC(c2ccc([N+](=O)[O-])cc2)=NO1 (stereo not given) | – | – | – | – | – | – | · | · | · | ·
COc1cccc(/C=C/C(=O)OCC(=O)c2ccc(S(=O)(=O)N3CCCCC3)cc2)c1OC | – | – | – | – | – | – | · | · | · | ·
Oc1ccc(Nc2ncnc3ccccc23)cc1 | – | – | – | – | – | – | · | · | · | ·
O=S1(=O)c2ccc(Br)cc2OCCC2CCCCN21 (stereo not given) | · | – | – | – | – | – | · | · | · | ·
N#Cc1ccc(NC(=O)OC2CCC23CCC(c2ccccc2)CC3)cc1 (stereo not given) | · | – | – | – | – | – | · | · | · | ·
CCOc1ccc(/C=C\C(C)=N\O)cc1 | – | – | 4.9 | – | – | 13.5 | 8.2 | 6.9 | 13.4 | –
CN1OC[C@@H]2CN[C@H](c3ccc(-c4cccc(F)c4)cc3)C[C@@H]21 | – | – | 6.2 | – | – | 13 | 6.3 | – | – | –
Cc1ccc(C(=O)NC2CCCCN(Cc3ccc(Cl)cc3)C2=O)c(C)c1 (stereo not given) | · | – | – | – | – | – | · | · | · | ·
CC1CCN(S(=O)(=O)c2ccc3c(c2)c(=O)c(C(=O)NCc2ccco2)cn3C)CC1 | – | – | – | – | – | – | · | · | · | ·
COc1ccc(C(=O)Nc2ccc3c(c2)OCCO3)c(OC)c1 | – | – | 9.4 | – | 5.7 | 22 | 13 | 9.1 | 17 | –
CCn1c(/N=C/c2ccccc2O)nc2ccccc21 | – | – | – | – | – | – | · | · | · | ·
CC1Sc2ccc(C(=O)Nc3ncccc3O)cc2NC1=O (stereo not given) | – | – | 12.9 | – | – | 17.6 | 8.3 | 3.2 | 15.1 | –
